Test results reported in PubChem BioAssay (Tox21).
Results filed as inconclusive are left out. Activity calls are given as the source filed them. Unless noted, the call rests on the fitted dose curve; in most records, active means well fitted curve in the direction sought with a large enough effect in the repeat runs; inconclusive means weak or mixed curves; inactive means no such curve, though single readings can be large; an effect the other way counts as inactive or inconclusive.

What was measured:
[1] = A CellTox Green Cytotoxicity Assay to monitor cytotoxicity in HepG2 cells - 8 hour (AID 1224890); conditions: CellTox Green fluorescence; series mostly up to 76.8 µM; further: nearly all actives have a fitted effect of over 45% in size
Summary of the method: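 Read-out is fluorescence of a cyanine dye excluded from live cells that stains DNA of dead HepG2 cells, with signal proportional to cytotoxicity. Plates were read at 0, 8, 16, 24, 32 and 40 h after compound addition.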

[2] = qHTS assay to identify small molecule antagonists of the estrogen receptor alpha (ER-alpha) signaling pathway using the BG1 cell line in the presence of 0.1 nM 17-beta-estradiol - cell viability counter screen (AID 1259241); conditions: VM7Luc4E2 (BG1) viability, CellTiter-Fluor protease, 22 h, 0.1 nM estradiol agonist added; series mostly up to 92.4 µM; further: nearly all actives have a fitted effect of over 40% in size
Summary of the method: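 VM7Luc4E2 cells (endogenous ER-alpha, 4×ERE-luciferase), hormone-starved 5 days in charcoal-stripped FBS, were treated with compounds plus 0.1 nM 17beta-estradiol for 22 hr at 37C; viability read in same wells as CellTiter-Fluor live-cell protease fluorescence.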

[3] = qHTS assay to identify small molecule antagonists of the androgen receptor (AR) signaling pathway using the MDA cell line in the presence of 0.5 nM R1881 - cell viability counter screen (AID 1259242); conditions: MDA-kb2 viability, CellTiter-Fluor protease fluorescence, 16 h; series mostly up to 92.4 µM; further: nearly all actives have a fitted effect of over 45% in size
Summary of the method: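 Counter screen for cytotoxicity run in the same wells as the AR antagonist reporter screen: MDA-kb2 cells were treated 16 hr with test compounds and 0.5 nM R1881, then live-cell protease activity was measured by fluorescence.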

[4] = target: Estrogen receptor (Homo sapiens) (UniProt P03372); assay: qHTS assay to identify small molecule antagonists of the estrogen receptor alpha (ER-alpha) signaling pathway using the BG1 cell line in the presence of 0.1 nM 17-beta-estradiol (AID 1259244); conditions: VM7Luc4E2 (BG1) ERE-luciferase, antagonist mode, 0.1 nM E2, 22 h; series mostly up to 92.4 µM; further: nearly all actives have a fitted effect of over 50% in size; further: potency means the concentration at half of the fitted maximal effect
Summary of the method: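 Cells: VM7Luc4E2, endogenous ER-alpha, 4x ERE-luc stable. Pre-culture 5 d, phenol red-free, charcoal-stripped FBS. Plated 24 h, compound + E2 0.1 nM final, 22 h 37C/5% CO2. Readout ONE-Glo luminescence.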

[5] = qHTS assay to identify small molecule HDAC inhibitors (AID 1259364); conditions: HCT-116 HDAC-Glo I/II luminescence, 2 h; series mostly up to 92.4 µM; further: nearly all actives have a fitted effect of over 45% in size; further: potency means the concentration at half of the fitted maximal effect
Summary of the method: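 Luminescence from a cell-permeant luminogenic class I/II HDAC substrate reports endogenous deacetylase activity in intact HCT-116 cells treated with compounds for 2 h.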

[6] = qHTS assay to identify small molecule HDAC inhibitors - cell viability counter screen (AID 1259365); conditions: HCT-116 viability, CellTiter-Glo ATP luminescence, 2 h; series mostly up to 92.4 µM; further: nearly all actives have a fitted effect of over 50% in size
Summary of the method: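 Wild-type HCT-116 cells were seeded at 1,500 per well, incubated overnight at 37 C, then exposed to compounds in DMSO for 2hr. Viability was read by CellTiter-Glo luminescence after 30min at room temperature.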

[7] = qHTS assay to identify small molecule antagonists of the sonic hedgehog signaling (Shh) pathway - cell viability counter screen (AID 1259367); conditions: NIH/3T3 Gli1-Luc viability, CellTiter-Fluor, 24 h; series mostly up to 92.4 µM; further: nearly all actives have a fitted effect of over 55% in size
Summary of the method: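 After a 4 hr settling period, 3T3 Gli1-Luc cells were treated with DMSO-dissolved chemicals and conditioned medium, kept 24 hr at 37C in 5% CO2, and assayed for viability by CellTiter-Fluor fluorescence following 1 hr reagent incubation.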

[8] = qHTS assay to identify small molecule agonists of the sonic hedgehog signaling (Shh) pathway (AID 1259368; calls by dose curve; further: nearly all actives have a fitted effect of over 15% in size); conditions: NIH/3T3 Gli1-Luc reporter, luciferase, 24 h; series mostly up to 92.4 µM
Summary of the method: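 3T3Gli1-Luc (NIH/3T3 clone, stable Gli1-Luc); 4 hr pre-incubation, then cpd in DMSO 24 hr, 37 C/5% CO2; luciferase reagent 30 min RT; luminescence.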

[9] = qHTS assay to identify small molecule antagonists of the sonic hedgehog signaling (Shh) pathway (AID 1259369; calls by dose curve; further: nearly all actives have a fitted effect of over 45% in size; further: potency means the concentration at half of the fitted maximal effect); conditions: NIH/3T3 Gli1-Luc reporter, Shh antagonist, luminescence 24 h; series mostly up to 92.4 µM
Summary of the method: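 3T3Gli1-Luc, conditioned-medium-stimulated, 24hr cpd, 37C/5% CO2; Gli1-driven firefly Luc luminescence after 30min RT with luciferase reagent. Cells plated 4hr before cpd.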

[10] = target: Estrogen receptor beta (Homo sapiens) (UniProt Q92731); assay: qHTS assay to identify small molecule agonists of the estrogen receptor beta (ER-beta) signaling pathway (AID 1259377; active means well fitted activation curve with a large enough effect in the signal ratio in the repeat runs, not every such curve was filed as active; the % refers to the signal ratio); conditions: ER-beta-UAS-bla HEK293T, beta-lactamase FRET ratio, 16 h; series mostly up to 92.4 µM
Summary of the method: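 ER-beta-UAS-bla HEK293T (GripTite) cells carrying a UAS-driven beta-lactamase reporter, in medium with 2% charcoal-stripped FBS, were exposed to compounds for 16 hr at 37C; LiveBLAzer B/G FRET substrate was then added and fluorescence read after 2 hours at room temperature.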

[11] = target: Estrogen receptor beta (Homo sapiens) (UniProt Q92731); assay: qHTS assay to identify small molecule antagonists of the estrogen receptor beta (ER-beta) signaling pathway (AID 1259378; active means well fitted inhibition curve with a large enough effect in the signal ratio in the repeat runs, not every such curve was filed as active; the % refers to the signal ratio); conditions: ER-beta-UAS-bla HEK293T, beta-lactamase FRET ratio, 16 h; series mostly up to 92.4 µM
Summary of the method: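 ER-beta-UAS-bla HEK293T (GripTite) cells in 2% charcoal-stripped FBS medium were preincubated 6 hr at 37C, dosed with compound, then stimulated with 1 nM E2 (final) for 16 hr; beta-lactamase reporter read by B/G FRET fluorescence after 2 hr substrate loading.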

[12] = qHTS assay to identify small molecule agonists of the androgen receptor (AR) signaling pathway in the presence of an antagonist - cell viability counter screen (AID 1259379); conditions: MDA-kb2 viability, CellTiter-Fluor, 16 h; series mostly up to 92.4 µM;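 further: MDA-kb2 human breast cancer cells carrying an MMTV luciferase reporter; nearly all actives have a fitted effect of over 25% in size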
Summary of the method: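 Cells: MDA-kb2 (MMTV-luc, AR and GR elements), 3,000/well, 5 hr settle. Added: nilutamide 3.0uM final, then compounds (15 conc.). Incubation: 16 hr, 37C, no CO2. Read-out: CellTiter-Fluor, 1 hr, fluorescence.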

[13] = qHTS assay to identify small molecule antagonists of the estrogen receptor beta (ER-beta) signaling pathway - cell viability counter screen (AID 1259382); conditions: ER-beta-UAS-bla HEK293T viability, CellTiter-Glo luminescence, 16 h; series mostly up to 92.4 µM; further: nearly all actives have a fitted effect of over 55% in size
Summary of the method: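 Cells: ER-beta-UAS-bla HEK293T, 2,000/well, 2% CS-FBS, 6 hr settle. Cpd + E2 (1nM final), 16 hr, 37C/5% CO2. Bla FRET substrate 2 hr RT, then CellTiter-Glo 30 min RT, luminescence.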

[14] = target: Estrogen receptor (Homo sapiens) (UniProt P03372); assay: qHTS assay to identify small molecule agonists of the estrogen receptor alpha (ER-alpha) signaling pathway in the presence of an antagonist (AID 1259383; calls by dose curve; further: top concentration of the series differs between compounds; nearly all actives have a fitted effect of over 15% in size); conditions: VM7Luc4E2 cells, ERE-luciferase, +ICI-182,780, 22 h; series mostly up to 92.4 µM
Summary of the method: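 VM7Luc4E2, endog. ER-alpha + 4×ERE-luc; charcoal-stripped FBS, phenol red-free, 5 d; 24hr plating; +10.0nM ICI-182,780 (final); cpds 15 conc, 22hr, 37C/5% CO2; ONE-Glo luminescence.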

[15] = qHTS assay to identify small molecule agonists or antagonists of the thyroid stimulating hormone receptor (TSHR) signaling pathway - wild type cell line counter screen (AID 1259384; calls by dose curve); conditions: HEK293 wild type, cAMP HTRF counter-screen, active compounds read high; series mostly up to 92.4 µM
Summary of the method: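 Wild-type HEK293 cells were plated 18 h at 37 C/5% CO2, pin-dosed with compound plus Ro20-1724 medium, held 30 min at room temperature, then given cAMP-d2 and anti-cAMP-cryptate; fluorescence was read after 1 h. Fifteen concentrations, triplicate.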

[16] = qHTS assay to identify small molecule agonists of the sonic hedgehog signaling (Shh) pathway - cell viability counter screen (AID 1259366); conditions: NIH/3T3 Gli1-Luc viability, CellTiter-Fluor, 24 h; series mostly up to 92.4 µM; further: nearly all actives have a fitted effect of over 50% in size
Summary of the method: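 NIH/3T3-derived 3T3 Gli1-Luc cells (stable Gli1-responsive firefly luciferase reporter) were seeded, rested 4 hr at 37 C/5% CO2, then exposed to compounds in DMSO for 24 hr; viability was read by CellTiter-Fluor fluorescence in the same wells.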

[17] = qHTS assay to identify small molecule agonists of the estrogen receptor beta (ER-beta) signaling pathway - cell viability counter screen (AID 1259380); conditions: ER-beta-bla HEK293T viability, CellTiter-Glo luminescence, 16 h; series mostly up to 92.4 µM; further: nearly all actives have a fitted effect of over 30% in size
Summary of the method: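 HEK293T ER-beta-UAS-bla; 2% CS-FBS; 6 hr pre-plate, 16 hr cpd at 37C/5% CO2; LiveBLAzer read first, then CellTiter-Glo 30 min RT, luminescence.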

Measured: Potency

Chain of Estrogen receptor beta (Homo sapiens) (Q92731 whole entry, looked up): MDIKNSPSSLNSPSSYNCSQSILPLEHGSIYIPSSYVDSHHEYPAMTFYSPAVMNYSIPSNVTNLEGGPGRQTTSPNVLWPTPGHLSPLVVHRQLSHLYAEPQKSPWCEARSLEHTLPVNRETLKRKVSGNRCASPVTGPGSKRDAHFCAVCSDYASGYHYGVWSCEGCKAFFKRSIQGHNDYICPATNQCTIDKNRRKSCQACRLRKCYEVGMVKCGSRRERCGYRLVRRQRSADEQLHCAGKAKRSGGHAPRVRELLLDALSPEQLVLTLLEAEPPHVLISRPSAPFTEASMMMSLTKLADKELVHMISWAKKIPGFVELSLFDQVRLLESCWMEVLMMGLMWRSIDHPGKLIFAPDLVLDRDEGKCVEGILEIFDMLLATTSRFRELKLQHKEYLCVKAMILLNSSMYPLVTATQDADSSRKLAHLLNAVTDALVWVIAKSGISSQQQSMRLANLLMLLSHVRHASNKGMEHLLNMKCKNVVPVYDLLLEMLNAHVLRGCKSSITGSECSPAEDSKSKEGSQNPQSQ
Chain of Estrogen receptor (Homo sapiens) (P03372 whole entry, looked up): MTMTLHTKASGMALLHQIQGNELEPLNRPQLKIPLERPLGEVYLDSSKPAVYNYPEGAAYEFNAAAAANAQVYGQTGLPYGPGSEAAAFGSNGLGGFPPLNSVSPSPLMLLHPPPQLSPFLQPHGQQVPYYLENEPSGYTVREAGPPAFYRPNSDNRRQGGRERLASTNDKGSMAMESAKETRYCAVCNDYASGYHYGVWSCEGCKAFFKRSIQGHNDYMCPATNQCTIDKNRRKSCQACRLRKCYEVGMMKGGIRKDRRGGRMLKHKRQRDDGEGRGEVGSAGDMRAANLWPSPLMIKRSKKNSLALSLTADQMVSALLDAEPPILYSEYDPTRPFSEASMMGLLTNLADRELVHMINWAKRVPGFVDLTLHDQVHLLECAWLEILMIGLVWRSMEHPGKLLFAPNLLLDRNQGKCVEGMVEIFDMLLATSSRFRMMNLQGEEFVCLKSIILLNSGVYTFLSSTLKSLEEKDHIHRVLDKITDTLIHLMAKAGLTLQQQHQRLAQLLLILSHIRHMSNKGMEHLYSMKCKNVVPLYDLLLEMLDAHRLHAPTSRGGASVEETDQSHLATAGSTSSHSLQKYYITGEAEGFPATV

CC(C)C(=O)OC/C=C/c1ccccc1
not listed: [16] | [17]
inactive: all other assays above

CCCCC1CCC(=O)O1 (stereo not given)
not listed: [8]
inactive: all other assays above

ICCc1ccccc1
active: [4] 67.2 µM | [9] 16.9 µM
not listed: [7] | [8] | [16]
inactive: all other assays above

Cc1ccc(C)c(N)c1
not listed: [7] | [17]
inactive: all other assays above

CC(C)(C)c1ccc(OC(=O)c2ccccc2O)cc1
active: [5] 27.3 µM
not listed: [8] | [10] | [14] | [17]
inactive: all other assays above

O=C(O)c1cccc(Cl)c1Cl
not listed: [6]
inactive: all other assays above

O=C1C=CC(=O)O1
not listed: [7] | [17]
inactive: all other assays above

CC(C)C(=O)OCC(C)(C)C(O)C(C)C (stereo not given)
not listed: [7] | [17]
inactive: all other assays above

CN(CCCN1c2ccccc2CCc2ccccc21)CC(=O)c1ccc(Cl)cc1
active: [9] 26.6 µM
not listed: [7] | [10] | [11] | [13] | [17]
inactive: all other assays above

C[C@]12C(=O)OC(=O)[C@H]1[C@H]1C=C[C@@H]2C1
not listed: [7] | [9] | [10] | [11] | [16] | [17]
inactive: all other assays above

CCCc1c2oc(C(=O)O)cc(=O)c2cc2c(=O)cc(C(=O)O)n(CC)c12
not listed: [10] | [11]
inactive: all other assays above

CCCCNc1ccc(C(=O)OCCN(CC)CC)cc1
not listed: [7] | [9] | [16] | [17]
inactive: all other assays above
